Among the data in PubChem BioAssay (EPA / NIEHS) are outcome and AC50 values, retold here.

Values joined by “and” are separate entries in the source; they are usually repeats but may differ in a detail not shown here. Identical values can stand only once. Results filed as inconclusive are left out. Some structures have more than one record in an assay (separate samples or runs), and their calls can disagree. Active and inactive are the calls of the source. The calls were made as follows, unless noted: active = hit-call score of the fitted dose curve at least 0.9, where 1 is the maximum; inactive = score below 0.9.

Test [1] is described as follows: CCTE_Mundy_HCI_hNP1_Pro_ResponderAvgInten: CCTE's Proliferation Assay in human neuroprogenitor cells, Mundy Lab (AID 2284224; active = hit-call score of the fitted dose curve at least 0.9, where 1 is the maximum;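 also: human neural progenitor cells hNP1 derived from WA09 embryonic stem cells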). In outline:
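Proliferation was scored as BrdU labelling intensity in human neural progenitors derived from WA09 embryonic cells, measured 26.25 hours after chemical dosing. Activity was fitted relative to DMSO.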

Test [2] can be described thus: BSK_BT_PBMCCytotoxicity: PBMC Cytotoxicity Assessment in the BioMAP Diversity Plus: BT Assay (AID 2284225).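 Also: PBMC viability measured by Alamar Blue dye reduction fluorescence.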 The settings on record: primary human B cells with PBMC. In outline: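 Primary human co-culture of B cells and PBMC, pre-dosed 1 h then activated with SEB and TSST-1. Cytotoxicity is taken from Alamar Blue dye reduction, added for 6 h at the end of a 90 h incubation.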

Read-out in test [3]: Secreted IgG (sIgG), gene 3500
Description: BSK_BT_sIgG: BioMAP Diversity Plus: BT Assay for Secreted IgG (sIgG) Biomarker Activity (AID 2284226). The settings on record: primary human B cells with PBMC. In outline: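 Human B cell/PBMC co-culture; compound exposure 24 h; sIgG by ELISA; gain-of-signal fit vs DMSO baseline.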

A short description of test [4]: BSK_BT_Bcell_Proliferation: Viability Assessment in the BioMAP Diversity Plus: BT Assay for B cell Proliferation (AID 2284227). Conditions: primary human B cells with PBMC. In outline:
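Human B cell/PBMC co-culture; test chemical added; 72 h; TCA fix (10%), 0.1% SRB stain, A560 for total protein as a proliferation read-out; positive-direction fit vs DMSO baseline.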

Read-out in test [5]: Interleukin 6 (IL6), IL6 (gene 3569)
Put plainly: BSK_BT_xIL6: BioMAP Diversity Plus: BT Assay for Interleukin 6 (IL6) Biomarker Activity (AID 2284228). The settings on record: primary human B cells with PBMC. In short, it runs like this:
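Secreted IL-6 in the primary human B cell plus PBMC system, measured by Luminex at 24 h post-chemical, DMSO as baseline. Alamar Blue viability: 75,000 cells/well, chemical 1 h before SEB/TSST-1 (20 ng/mL each), 90 h, then 6 h dye.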

Read-out in test [6]: Interleukin 17A (IL17A), IL17A (gene 3605)
Description: BSK_BT_xIL17A: BioMAP Diversity Plus: BT Assay for Interleukin 17A (IL17A) Biomarker Activity (AID 2284229). Conditions: primary human B cells with PBMC. In outline: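 Luminex xMAP quantification of secreted IL-17A after 24 h chemical exposure of a primary human B cell/PBMC co-culture. Signal increases fitted relative to DMSO negative control.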

Read-out in test [7]: Tumor necrosis factor (Homo sapiens) (UniProt P01375)
Put plainly: BSK_BT_xTNFa: BioMAP Diversity Plus: BT Assay for Tumor necrosis factor alpha (TNF-alpha) Biomarker Activity (AID 2284230). Conditions: primary human B cells with PBMC. In outline: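 Read-out: Luminex xMAP quantitation of secreted TNF-alpha from a B cell/PBMC co-culture 24 h after compound addition. Signal analysed relative to DMSO vehicle, positive fitting direction.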

Read-out in test [8]: Vascular cell adhesion molecule 1 (VCAM1), VCAM1 (gene 7412)
Put plainly: BSK_MyoF_VCAM1: BioMAP Diversity Plus: MyoF Assay for Vascular cell adhesion molecule 1 (VCAM1) Biomarker Activity (AID 2284231). Conditions: primary human lung fibroblasts. In short, it runs like this:
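ELISA readout of VCAM-1 on human lung fibroblast cultures 24 hours after dosing, analyzed for signal gain relative to DMSO. Overt cytotoxicity was checked by sulforhodamine B total-protein staining in parallel cultures.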

The nature of test [9]: CCTE_Mundy_HCI_Cortical_NOG_NeuriteLength: CCTE's Neurite Outgrowth Assay in rat cortical cells for Neurite Length, Mundy Lab (AID 2284213). In short, it runs like this:
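First, rat primary cortical cells were plated and, 2 h later, given test chemical as a 1/10 dilution. Finally, βIII-tubulin immunostaining enabled automated imaging of neurite length.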

A short description of test [10]: CCTE_Mundy_HCI_Cortical_Synap_Neur_Matur_NeuriteLength: CCTE's Synaptogenesis and Neurite Maturation Assay in rat cortical cells for Neurite Length, Mundy Lab (AID 2284214). In outline:
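Read-out: high-content imaging of MAP2-labelled neurites, with synaptophysin and Hoechst co-stain, in rat cortical cultures fixed at DIV 12. Activity fitted in positive direction relative to DMSO baseline.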

Test [11] can be described thus: CCTE_Mundy_HCI_Cortical_Synap_Neur_Matur_NeuriteSpotCountPerNeuron: CCTE's Synaptogenesis and Neurite Maturation Assay in rat cortical cells for Neurite Spot Count per Neuron Count, Mundy Lab (AID 2284215). In outline:
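High-content imaging counts synaptophysin puncta along MAP2-labelled neurites per neuron after chemical exposure of rat cortical cells from DIV 7 to termination at DIV 12 (AraC added DIV 5). Loss of signal relative to DMSO.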

Test [12] in a line: CCTE_Mundy_HCI_Cortical_Synap_Neur_Matur_SynapseCount: CCTE's Synaptogenesis and Neurite Maturation Assay in rat cortical cells for Synapse Count, Mundy Lab (AID 2284218). In outline:
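Read-out: synapse number per neuron, automated high-content imaging of fixed cells immunostained for MAP2 and synaptophysin plus Hoechst nuclei. Rat primary cortical cultures, AraC at DIV 5, chemical dosing DIV 7–12. Positive-direction fit relative to DMSO.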

Test [13] is described as follows: CCTE_Mundy_HCI_Cortical_Synap_Neur_Matur_NeuriteCount: CCTE's Synaptogenesis and Neurite Maturation Assay in rat cortical cells for Neurite Count, Mundy Lab (AID 2284222).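 Also: exposure from day 7 to day 12 in vitro with readout at day 12.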 In outline: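 Rat cortical neurons, 96-well; AraC DIV 5; chemical + media change DIV 7; end DIV 12. Fix PFA/Hoechst, anti-MAP2 + anti-synaptophysin IF. HCI neurite count vs DMSO baseline.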
Test [14] is described as follows: CCTE_Mundy_HCI_Cortical_Synap_Neur_Matur_CellBodySpotCount: CCTE's Synaptogenesis and Neurite Maturation Assay in rat cortical cells for Cell Body Spot Count, Mundy Lab (AID 2284223). In short, it runs like this: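 High-content imaging counts synaptophysin puncta on neuronal cell bodies per neuron after MAP2/synaptophysin immunostaining. Rat primary cortical cells, glia arrested with AraC at DIV 5, were exposed DIV 7–12; signal decrease measured against DMSO.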

A short description of test [15]: UKN2_HCS_IMR90_cell_viability: Viability Assessment in the University of Konstanz (UKN) Leist Lab Neural Crest Cell Migration Assay in human induced IMR90 Pluripotent Stem Cells (UKN2) (AID 2284233).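 Also: cells exposed to compound for 24 h after a 24 h migration phase.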 In short, it runs like this:
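After calcein-AM/Hoechst staining, viability is quantified by high-content fluorescence imaging, relative to DMSO, in iPSC (IMR90)-derived neural crest cells. Exposure lasts 24 h, starting after a 24 h migration period on PLO/laminin/fibronectin coating.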

The nature of test [16]: CCTE_Mundy_HCI_Cortical_NOG_NeuronCount: CCTE's Neurite Outgrowth Assay in rat cortical cells for Neuron Count, Mundy Lab (AID 2284236; active = hit-call score of the fitted dose curve at least 0.9, where 1 is the maximum;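 also: neurons counted by imaging betaIII-tubulin and Hoechst stained cortical cells; cells exposed to compound for about 48 hours before fixation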). In short, it runs like this: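 Read-out: neuron number by high-content imaging of betaIII-tubulin (Alexa Fluor-488) and Hoechst-labelled rat primary cortical cells.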

Sequence of Tumor necrosis factor (Homo sapiens) (P01375 whole entry, looked up): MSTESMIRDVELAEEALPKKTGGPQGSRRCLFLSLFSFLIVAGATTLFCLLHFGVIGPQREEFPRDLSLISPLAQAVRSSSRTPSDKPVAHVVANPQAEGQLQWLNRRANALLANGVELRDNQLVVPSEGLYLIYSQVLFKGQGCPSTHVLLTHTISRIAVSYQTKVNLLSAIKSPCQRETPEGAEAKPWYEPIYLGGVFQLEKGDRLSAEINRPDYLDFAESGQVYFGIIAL

As usually defined, the AC50 is the midpoint of the concentration-response curve, whichever way the signal moves. In the case of `FC(F)(F)C(F)(F)C(F)(F)C(F)(F)C(F)(F)C(F)(F)C(F)(F)C(F)(F)CCS`, the compound was classed as inactive in test [1], in [2], in test [3], in test [4], in test [5] and in [6]. Besides, the result in test [7] and in test [8] was inactive. Besides, the AC50 in test [8] is 6.22 µM (active).

Take `O=C(O)C(F)(F)C(F)(F)C(F)(F)C(F)(F)C(F)(F)C(F)(F)C(F)(F)C(F)(F)Cl`: the AC50 in test [2] is 20.5 µM (active) and 22.2 µM (active); in test [4] it was 8.64 µM (active) and 37.3 µM (active); in [8] it was 43.5 µM (active) and 23.5 µM (active). Besides, the result in test [3], in test [5], in test [6] and in test [7] was inactive.

Turning to `O=C(O)C(F)(F)C(F)(F)C(F)(F)C(F)(F)C(F)(F)C(F)(F)C(F)(F)C(F)(F)C(F)(F)C(F)F`, the AC50 in test [2] is 22.9 µM (active); in [4] it was 16.4 µM (active); in test [8], 21.5 µM (active) and 23.5 µM (active). Moreover, the outcome in [2], in test [3], in test [4], in test [5], in [6] and in test [7] was inactive.

On to `O=C(Cl)C(F)(F)C(F)(F)C(F)(F)C(F)(F)C(F)(F)C(F)(F)C(F)(F)C(F)(F)F`, for which the outcome in test [2], in test [3], in [4], in test [5], in test [6] and in [7] was inactive. Also, the AC50 in test [8] is 27.2 µM (active) and 45.4 µM (active) and 44.1 µM (active).

`O=C(O)C(F)(OC(F)(F)C(F)(OC(F)(F)C(F)(F)C(F)(F)F)C(F)(F)F)C(F)(F)F` (configuration not stated): the outcome in [2], in [3], in test [4], in [5], in test [6] and in test [7] was inactive. Further, in test [8], the result was inactive.

For the compound `CO[Si](OC)(c1ccccc1)c1ccccc1`, the outcome in [2], in test [3], in test [4], in test [5], in [6] and in [7] was inactive. The AC50 in [8] is 32.8 µM (active).

For `OCCCC(F)(F)C(F)(F)C(F)(F)F`, the result in test [2], in [3], in test [4], in test [5], in test [6] and in test [7] was inactive. The result in [8] was inactive.

With `CCCCCCCOC(=O)c1ccccc1C(=O)OCCCCCCC`, the result in test [2], in test [4], in [5], in [6], in [7] and in [8] was inactive. Also, in [3], the AC50 is 13.3 µM (active).

Regarding `CC(CCl)OP(=O)(OC(C)CCl)OC(C)CCl` (configuration not stated), the result in [9], in test [10], in test [11], in test [12], in test [13] and in test [14] was inactive. For the same compound, the compound was classed as inactive in test [1], in test [2], in test [3], in test [4], in [5] and in test [6]. Also, the outcome in [7], in test [8], in test [15] and in test [16] was inactive.

For the compound `O=C(O)C(F)(F)C(F)(F)C(F)(F)F`, the compound was classed as inactive in test [1], in [2], in test [3], in test [4], in test [5] and in [6]. Besides, the outcome in [7] and in test [8] was inactive.

In the case of `CCCCNc1ccccc1`, the result in test [2], in [3], in test [4], in test [5], in test [6] and in test [7] was inactive. For the same compound, the result in test [8] was inactive.

As for `FC(F)(F)C(F)(F)C(F)(F)N(C(F)(F)C(F)(F)C(F)(F)F)C(F)(F)C(F)(F)C(F)(F)F`, the outcome in test [2], in test [3], in test [4], in [5], in test [6] and in [7] was inactive. In test [8], the outcome was inactive.

In the case of `FC(F)(F)C(F)(F)C(F)(F)C(F)(F)C(F)(F)C(F)(F)C(F)(F)C(F)(F)F`, the call in [1], in [2], in [3], in test [4], in test [5] and in [6] was inactive. The result in [7] and in [8] was inactive.

In the case of `OCC(F)(F)C(F)(F)C(F)(F)C(F)(F)C(F)(F)C(F)(F)F`, the AC50 in [2] is 41 µM (active); in test [3] it was 43.9 µM (active); in test [4], 47.7 µM (active); in test [7], 41.2 µM (active). Also, the result in test [2], in test [3], in [4], in test [5], in [6] and in [7] was inactive. Moreover, the outcome in [8] was inactive.

Turning to `O=S(=O)(OCC(F)F)C(F)(F)F`, the outcome in [2], in test [3], in [4], in [5], in test [6] and in [7] was inactive. Besides, in test [8], the outcome was inactive. Besides, in [7], the AC50 was 1.01 µM (active).

On to `CCCCOCCOCCOC(=O)CCCCC(=O)OCCOCCOCCCC`, for which the result in test [2], in test [3], in test [4], in [5], in test [6] and in [7] was inactive. For the same compound, the outcome in [8] was inactive.
